Reference: PubChem BioAssay (EPA / NIEHS)
Where a structure was tested more than once in an assay, its records may differ in their call. Active and inactive are the calls of the source. Rule for the calls: active = hit-call score of the fitted dose curve at least 0.9, where 1 is the maximum; inactive = score below 0.9.

Columns and labels:
[1] = target: Transcription factor E2F1 (Homo sapiens) (UniProt Q01094); test: ATG_E2F_CIS: Attagene CIS-FACTORIAL HepG2 Assay for human E2F Transcription Factor 1 (AID 2282935); conditions: HepG2 Attagene cis-reporter, E2F reporter RNA transcripts; actives raise or lower the signal
Method in brief: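 Total RNA from 24 h-treated, reporter-transfected HepG2 cells undergoes DNase I treatment, oligo(dT) reverse transcription, PCR and 6-FAM primer extension before capillary electrophoresis.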

[2] = ATG_E_Box_CIS: Attagene CIS-FACTORIAL HepG2 Assay for human Enhancer Box (E-box) (AID 2282936); conditions: HepG2 E-box cis-reporter transcription, actives raise or lower the signal
Method in brief: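 DMSO served as negative control and baseline for bidirectional fitting. Human hepatoma HepG2 cells, transiently transfected with cis-reporter constructs, were dosed 24 h; reporter mRNA read by RT-PCR and capillary electrophoresis.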

[3] = ATG_M_61_CIS: Attagene CIS-FACTORIAL HepG2 Assay for M61 Transcription Factor (Internal Marker) (AID 2282937); conditions: HepG2 Attagene CIS-FACTORIAL M61 internal marker reporter; actives raise or lower the signal
Method in brief: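 Readout is reporter mRNA by RT-PCR, fluorescent primer extension and capillary electrophoresis, with gain or loss fitted relative to DMSO. Transfected HepG2 cells carrying endogenous-TF-driven cis reporters were exposed to chemicals for 24 hours.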

[4] = ATG_EGR_CIS: Attagene CIS-FACTORIAL HepG2 Assay for human Early Growth Response 1 (EGR1) (AID 2282938); conditions: HepG2 Attagene CIS-FACTORIAL EGR reporter mRNA; actives raise or lower the signal
Method in brief: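 After 24 h compound exposure, RNA from reporter-transfected HepG2 cells was reverse-transcribed, PCR-amplified, fluorescently labelled and resolved by capillary electrophoresis. EGR1 reporter transcript changes, up or down, were fitted against DMSO, reflecting endogenous transcription-factor activity.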

[5] = ATG_M_19_CIS: Attagene CIS-FACTORIAL HepG2 Assay for M19 Transcription Factor (Internal Marker) (AID 2282939); conditions: HepG2 Attagene CIS-FACTORIAL M19 internal marker reporter; actives raise or lower the signal
Method in brief: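 Chemical-treated HepG2 (24 h) with MRTU constructs; reporter transcripts detected by fluorescent RT-PCR fragment analysis on capillary electrophoresis. Internal background marker, DMSO as baseline.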

[6] = ATG_Ets_CIS: Attagene CIS-FACTORIAL HepG2 Assay for human Erythroblast Transformation Specific (ETS) (AID 2282941); conditions: HepG2 ETS cis-reporter transcription, actives raise or lower the signal
Method in brief: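 Steps: transfect HepG2 with multiple reporter units; treat compound 24 h; isolate RNA, DNase-treat, reverse-transcribe; PCR-amplify, label with 6-FAM, digest with HpaI; separate by capillary electrophoresis. Activity fitted both directions versus DMSO.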

[7] = target: Hepatocyte nuclear factor 3-beta (Homo sapiens) (UniProt Q9Y261); test: ATG_FoxA2_CIS: Attagene CIS-FACTORIAL HepG2 Assay for human Forkhead box A2 (FOXA2) (AID 2282942); conditions: HepG2 cis-reporter transcription factor activity, 24 h; actives raise or lower the signal
Method in brief: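 Endogenous transcription factor activity is captured via cis-element-driven reporter transcripts in transfected HepG2. Total RNA taken at 24 h post-dosing; labelled RT-PCR products resolved by capillary electrophoresis. Gain or loss fitted versus DMSO.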

[8] = ATG_FoxO_CIS: Attagene CIS-FACTORIAL HepG2 Assay for human Forkhead box O (FoxO) (AID 2282943); conditions: HepG2 Attagene cis-reporter, FoxO element, mRNA; actives raise or lower the signal
Method in brief: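 Endogenous transcription factor activity read from multiplexed cis-promoter reporter transcripts in transiently transfected HepG2, 24 h after dosing. Reporter RNA measured via RT-PCR plus capillary electrophoresis of FAM-labeled products; gain or loss relative to DMSO.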

[9] = ATG_GATA_CIS: Attagene CIS-FACTORIAL HepG2 Assay for human GATA Binding Protein (AID 2282944); conditions: HepG2 GATA cis-element reporter, Attagene multiplex mRNA; actives raise or lower the signal
Method in brief: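 Transfected cis-reporter HepG2 cells were treated with chemicals for 24 hours. Total RNA was then converted to cDNA, amplified with reporter-specific primers and analysed by fluorescent capillary electrophoresis, using DMSO-treated wells as baseline.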

[10] = ATG_GLI_CIS: Attagene CIS-FACTORIAL HepG2 Assay for human Zinc Finger Protein GLI1 (AID 2282945); conditions: HepG2, Attagene cis-factorial reporter mRNA, GLI element; actives raise or lower the signal
Method in brief: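 Bidirectional curve fits relative to DMSO, using reporter mRNA levels from RT-PCR plus capillary electrophoresis. Cells were HepG2 transiently carrying cis-regulated reporter constructs, harvested 24 h after dosing.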

[11] = ATG_M_32_CIS: Attagene CIS-FACTORIAL HepG2 Assay for M32 Transcription Factor (Internal Marker) (AID 2282949); conditions: HepG2 Attagene cis-factorial M32 reporter, mRNA; actives raise or lower the signal;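 note: background control marker of the multiplexed CIS panel rather than a real target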
Method in brief: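 Following 24 h chemical exposure of HepG2 cells transiently expressing cis-promoter reporter constructs, reporter transcript levels were determined by RT-PCR with fluorescent labelling and capillary electrophoresis, then fitted bidirectionally against DMSO.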

[12] = target: Hypoxia-inducible factor 1-alpha (Homo sapiens) (UniProt Q16665); test: ATG_HIF1a_CIS: Attagene CIS-FACTORIAL HepG2 Assay for human Hypoxia Inducible Factor 1 (HIF1A) (AID 2282951); conditions: HepG2 Attagene cis-factorial HIF1a reporter transcription; actives raise or lower the signal
Method in brief: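 Activity is fitted in both directions relative to DMSO. Reporter transcripts are read by RT-PCR, fluorescent primer extension and capillary electrophoresis after 24 h chemical treatment. The cells are HepG2 carrying transiently transfected cis-element-driven reporter units responding to endogenous factors.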

[13] = target: Hepatocyte nuclear factor 6 (Homo sapiens) (UniProt Q9UBC0); test: ATG_HNF6_CIS: Attagene CIS-FACTORIAL HepG2 Assay for human Hepatocyte Nuclear Factor 6 (HNF6) (AID 2282952); conditions: HepG2 Attagene cis-factorial HNF6 reporter transcription; actives raise or lower the signal
Method in brief: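 Reporter mRNA induction or loss in HepG2 after 24 h exposure; transient cis-MRTU transfection; fragments quantified by capillary electrophoresis; bidirectional analysis, DMSO as negative control.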

[14] = ATG_MRE_CIS: Attagene CIS-FACTORIAL HepG2 Assay for human Metal Responsive Element (MRE) (AID 2282954); conditions: HepG2 MRE cis-reporter transcription, Attagene multiplex; actives raise or lower the signal
Method in brief: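 After a 24 h chemical exposure, transiently transfected HepG2 cells yield RNA whose reporter sequences are amplified, FAM-labelled and sized by capillary electrophoresis. Curves are fitted bidirectionally relative to DMSO.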

[15] = ATG_ERE_CIS: Attagene CIS-FACTORIAL HepG2 Assay for Estrogen Response Element (ERE) (AID 2282940); conditions: HepG2 ERE cis-reporter, Attagene RNA transcript; actives raise or lower the signal
Method in brief: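 Human liver cells (HepG2) bearing transiently transfected, promoter-regulated reporter units were exposed 24 h. Reporter mRNA induction was detected by capillary electrophoresis of labelled RT-PCR products and fitted bidirectionally to DMSO.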

[16] = ATG_GRE_CIS: Attagene CIS-FACTORIAL HepG2 Assay for human Glucocorticoid Response Elements (GRE) (AID 2282947); conditions: HepG2 GRE cis-reporter, Attagene multiplex mRNA; actives raise or lower the signal
Method in brief: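 Assay uses human hepatoma HepG2 cells transfected with cis-promoter reporter units, exposed 24 h. mRNA from reporters detected by RT-PCR plus capillary electrophoresis; DMSO serves as negative control and baseline.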

[17] = ATG_ISRE_CIS: Attagene CIS-FACTORIAL HepG2 Assay for human Interferon Regulatory Factor 1 (IRF1) binding to an Interferon-Stimulated Response Element (ISRE) (AID 2282948); conditions: HepG2 ISRE cis-reporter (Attagene), mRNA transcription readout; actives raise or lower the signal
Method in brief: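 Transfected HepG2 (multiple reporter transcription units, cis elements) dosed 24 h. RNA → oligo(dT) RT → PCR → 6-FAM primer extension → HpaI → CE. DMSO = negative control/baseline.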

[18] = ATG_M_06_CIS: Attagene CIS-FACTORIAL HepG2 Assay for M06 Transcription Factor (Internal Marker) (AID 2282950); conditions: HepG2 Attagene CIS-FACTORIAL M06 internal marker reporter; actives raise or lower the signal
Method in brief: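 Cells (HepG2, transiently carrying cis-driven reporter units) receive chemical for 24 h before RNA isolation. Reporter cDNA is PCR-amplified, FAM-labelled by primer extension, HpaI-digested and sized on a capillary analyser.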

[19] = target: Bile acid receptor (Homo sapiens) (UniProt Q96RI1); test: ATG_IR1_CIS: Attagene CIS-FACTORIAL HepG2 Assay for human Nuclear Receptor Subfamily 1 Group H Member 4 (NR1H4), IR1 submotif (AID 2282946); conditions: IR1 reporter transcription, actives raise or lower the signal
Method in brief: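 Cells (human HepG2) carry transiently transfected cis-promoter reporter transcription units. Compounds are incubated 24 h, total RNA is reverse-transcribed and amplified, and labelled fragments are resolved by capillary electrophoresis. Curves use DMSO as baseline.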

Measured: AC50

Sequence of Hepatocyte nuclear factor 3-beta (Homo sapiens) (Q9Y261 whole entry, looked up): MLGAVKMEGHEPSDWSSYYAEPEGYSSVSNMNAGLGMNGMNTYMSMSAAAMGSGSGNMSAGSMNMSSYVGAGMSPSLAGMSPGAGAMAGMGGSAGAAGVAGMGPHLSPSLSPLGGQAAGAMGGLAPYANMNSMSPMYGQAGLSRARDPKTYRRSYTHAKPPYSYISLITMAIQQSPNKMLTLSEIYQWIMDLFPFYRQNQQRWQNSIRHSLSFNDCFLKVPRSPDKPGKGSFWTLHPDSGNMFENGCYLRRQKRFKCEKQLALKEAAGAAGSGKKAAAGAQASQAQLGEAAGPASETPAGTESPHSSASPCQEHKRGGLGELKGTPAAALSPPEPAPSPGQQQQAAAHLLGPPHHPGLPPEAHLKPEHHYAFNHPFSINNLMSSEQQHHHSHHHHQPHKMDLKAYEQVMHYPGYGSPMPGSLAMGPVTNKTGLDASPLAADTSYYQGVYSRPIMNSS
Sequence of Transcription factor E2F1 (Homo sapiens) (Q01094 whole entry, looked up): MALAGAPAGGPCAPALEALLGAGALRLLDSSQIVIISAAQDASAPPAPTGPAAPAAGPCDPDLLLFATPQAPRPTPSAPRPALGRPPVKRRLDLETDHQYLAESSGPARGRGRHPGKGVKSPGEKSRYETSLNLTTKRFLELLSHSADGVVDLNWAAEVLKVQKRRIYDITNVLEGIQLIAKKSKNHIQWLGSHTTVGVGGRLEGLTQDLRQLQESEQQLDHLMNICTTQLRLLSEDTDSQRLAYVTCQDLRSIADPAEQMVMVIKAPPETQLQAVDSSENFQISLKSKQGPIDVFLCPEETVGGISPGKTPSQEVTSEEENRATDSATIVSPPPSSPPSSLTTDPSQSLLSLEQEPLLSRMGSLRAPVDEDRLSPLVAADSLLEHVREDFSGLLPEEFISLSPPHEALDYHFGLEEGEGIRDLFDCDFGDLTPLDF
Sequence of Hepatocyte nuclear factor 6 (Homo sapiens) (Q9UBC0 whole entry, looked up, the tested form may be a part): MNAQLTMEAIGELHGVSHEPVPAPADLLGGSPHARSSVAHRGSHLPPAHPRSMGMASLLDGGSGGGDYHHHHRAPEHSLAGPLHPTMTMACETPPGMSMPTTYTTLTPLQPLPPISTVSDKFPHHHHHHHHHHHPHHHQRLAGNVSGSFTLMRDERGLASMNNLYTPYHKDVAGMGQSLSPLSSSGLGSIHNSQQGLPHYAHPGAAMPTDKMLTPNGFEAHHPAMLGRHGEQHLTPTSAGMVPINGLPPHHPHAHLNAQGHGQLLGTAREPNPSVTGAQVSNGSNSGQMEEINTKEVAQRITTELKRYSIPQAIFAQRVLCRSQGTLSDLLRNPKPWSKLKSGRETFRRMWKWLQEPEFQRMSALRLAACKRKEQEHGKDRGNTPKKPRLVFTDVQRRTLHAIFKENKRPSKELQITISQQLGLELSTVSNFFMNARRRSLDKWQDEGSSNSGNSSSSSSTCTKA
Sequence of Hypoxia-inducible factor 1-alpha (Homo sapiens) (Q16665 whole entry, looked up): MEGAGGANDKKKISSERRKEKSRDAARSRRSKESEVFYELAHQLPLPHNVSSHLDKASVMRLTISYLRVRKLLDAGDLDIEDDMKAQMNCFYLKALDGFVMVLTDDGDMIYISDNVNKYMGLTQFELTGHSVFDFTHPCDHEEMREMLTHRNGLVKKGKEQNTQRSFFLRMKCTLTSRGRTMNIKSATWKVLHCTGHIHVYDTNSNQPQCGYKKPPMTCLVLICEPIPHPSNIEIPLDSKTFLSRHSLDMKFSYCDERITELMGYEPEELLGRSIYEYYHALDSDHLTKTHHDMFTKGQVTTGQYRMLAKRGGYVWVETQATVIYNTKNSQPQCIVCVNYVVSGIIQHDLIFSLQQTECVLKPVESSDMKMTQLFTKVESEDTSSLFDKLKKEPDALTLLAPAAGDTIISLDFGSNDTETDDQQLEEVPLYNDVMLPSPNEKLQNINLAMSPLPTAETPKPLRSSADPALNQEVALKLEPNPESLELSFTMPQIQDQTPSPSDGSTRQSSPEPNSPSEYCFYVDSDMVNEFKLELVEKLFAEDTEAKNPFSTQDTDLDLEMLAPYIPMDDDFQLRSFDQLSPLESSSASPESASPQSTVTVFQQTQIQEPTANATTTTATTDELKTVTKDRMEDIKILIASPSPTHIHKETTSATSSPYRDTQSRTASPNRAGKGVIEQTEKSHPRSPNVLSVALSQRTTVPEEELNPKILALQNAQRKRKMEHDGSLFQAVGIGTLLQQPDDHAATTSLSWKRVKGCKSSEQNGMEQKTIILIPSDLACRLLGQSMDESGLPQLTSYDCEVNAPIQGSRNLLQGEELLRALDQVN
Sequence of Bile acid receptor (Homo sapiens) (Q96RI1 whole entry, looked up, the tested form may be a part): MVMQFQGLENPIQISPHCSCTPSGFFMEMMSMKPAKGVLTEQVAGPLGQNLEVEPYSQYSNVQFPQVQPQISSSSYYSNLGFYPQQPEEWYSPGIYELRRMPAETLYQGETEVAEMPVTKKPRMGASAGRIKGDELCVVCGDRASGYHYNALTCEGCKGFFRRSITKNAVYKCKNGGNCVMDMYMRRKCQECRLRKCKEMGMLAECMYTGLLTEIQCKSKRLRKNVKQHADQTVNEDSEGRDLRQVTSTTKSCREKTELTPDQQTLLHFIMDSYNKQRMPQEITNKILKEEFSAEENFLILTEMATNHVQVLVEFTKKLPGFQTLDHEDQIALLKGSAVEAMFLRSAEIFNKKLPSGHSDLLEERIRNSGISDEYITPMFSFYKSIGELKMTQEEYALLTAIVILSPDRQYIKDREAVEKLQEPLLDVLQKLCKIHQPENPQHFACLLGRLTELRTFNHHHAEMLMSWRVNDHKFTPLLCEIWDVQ

CC(C)(C)C(O)C(Oc1ccc(Cl)cc1)n1cncn1 (stereo unspecified)
inactive: [1] | [2] | [3] | [4] | [5] | [6] | [7] | [8] | [9] | [10] | [11] | [12] | [13] | [14]
active: [7] 16.9 µM | [14] 7.83 µM

[2H]C1([2H])[n+]2ccccc2-c2cccc[n+]2C1([2H])[2H]
inactive: [3] | [4] | [5] | [15] | [6] | [7] | [8] | [9] | [10] | [16] | [11] | [12] | [13] | [14]
active: [1] 90.7 µM | [2] 78.7 µM

CCOC1Oc2ccc(OS(C)(=O)=O)cc2C1(C)C (stereo unspecified)
active: [14] 50 µM
inactive: [1] | [2] | [3] | [4] | [5] | [15] | [6] | [7] | [8] | [9] | [10] | [17] | [11] | [18] | [12] | [13]

CC1(C)C(C=C(Cl)Cl)C1C(=O)OC(C#N)c1ccc(F)c(Oc2ccccc2)c1 (stereo unspecified)
inactive: [1] | [2] | [3] | [4] | [5] | [15] | [6] | [7] | [8] | [9] | [10] | [16] | [17] | [11] | [12] | [13] | [14]

O=C(O)C(F)(F)C(F)(F)C(F)(F)C(F)(F)C(F)(F)C(F)(F)C(F)(F)F
inactive: [1] | [2] | [3] | [4] | [5] | [6] | [7] | [8] | [9] | [10] | [11] | [12] | [13] | [14]

COP(=S)(OC)Oc1ccc([N+](=O)[O-])cc1
inactive: [1] | [2] | [3] | [4] | [5] | [15] | [6] | [7] | [8] | [9] | [10] | [19] | [11] | [12] | [13] | [14]

O=C(O)CCCOc1ccc(Cl)cc1Cl
inactive: [1] | [2] | [3] | [4] | [5] | [6] | [7] | [8] | [9] | [10] | [11] | [18] | [12] | [13] | [14]
